Source: the supplement of paper PMC10849652
The full data set covers some 7,900 targets. This sample favours those with a hit. About 0.6% of all pairs of compound and target were hits.

The targets below were run with CC1=C(C=C(C=C1)NC(=O)C2=CC(=CC=C2)C(C)(C)C#N)NC3=CC4=C(C=C3)N=CN(C4=O)C (assay: log2 fold change, soluble protein after heating vs DMSO (PISA); higher = thermal stabilisation; K562 cells, 10 uM, 30 min; active = over 0.2 and 3.5 SD of the protein, either way, in both replicates (recomputed)).
Procedure, shortened: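 Quantification of soluble protein used TMTpro 16plex LC-MS/MS, with channel sums equalised. Samples were the supernatant after 21,000xg for 90 min of pooled aliquots from K562 cells (2×10^6 cells/mL) treated with 10 μM compound for 30 min, heated for 3 min over 48°C-58°C, and extracted in PBS with 0.5% NP-40 at 4°C. Values, from duplicates, describe thermal stability against control samples on a log2 fold-change scale.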

UniProt Q4L235, sequence (Q4L235 whole entry, looked up): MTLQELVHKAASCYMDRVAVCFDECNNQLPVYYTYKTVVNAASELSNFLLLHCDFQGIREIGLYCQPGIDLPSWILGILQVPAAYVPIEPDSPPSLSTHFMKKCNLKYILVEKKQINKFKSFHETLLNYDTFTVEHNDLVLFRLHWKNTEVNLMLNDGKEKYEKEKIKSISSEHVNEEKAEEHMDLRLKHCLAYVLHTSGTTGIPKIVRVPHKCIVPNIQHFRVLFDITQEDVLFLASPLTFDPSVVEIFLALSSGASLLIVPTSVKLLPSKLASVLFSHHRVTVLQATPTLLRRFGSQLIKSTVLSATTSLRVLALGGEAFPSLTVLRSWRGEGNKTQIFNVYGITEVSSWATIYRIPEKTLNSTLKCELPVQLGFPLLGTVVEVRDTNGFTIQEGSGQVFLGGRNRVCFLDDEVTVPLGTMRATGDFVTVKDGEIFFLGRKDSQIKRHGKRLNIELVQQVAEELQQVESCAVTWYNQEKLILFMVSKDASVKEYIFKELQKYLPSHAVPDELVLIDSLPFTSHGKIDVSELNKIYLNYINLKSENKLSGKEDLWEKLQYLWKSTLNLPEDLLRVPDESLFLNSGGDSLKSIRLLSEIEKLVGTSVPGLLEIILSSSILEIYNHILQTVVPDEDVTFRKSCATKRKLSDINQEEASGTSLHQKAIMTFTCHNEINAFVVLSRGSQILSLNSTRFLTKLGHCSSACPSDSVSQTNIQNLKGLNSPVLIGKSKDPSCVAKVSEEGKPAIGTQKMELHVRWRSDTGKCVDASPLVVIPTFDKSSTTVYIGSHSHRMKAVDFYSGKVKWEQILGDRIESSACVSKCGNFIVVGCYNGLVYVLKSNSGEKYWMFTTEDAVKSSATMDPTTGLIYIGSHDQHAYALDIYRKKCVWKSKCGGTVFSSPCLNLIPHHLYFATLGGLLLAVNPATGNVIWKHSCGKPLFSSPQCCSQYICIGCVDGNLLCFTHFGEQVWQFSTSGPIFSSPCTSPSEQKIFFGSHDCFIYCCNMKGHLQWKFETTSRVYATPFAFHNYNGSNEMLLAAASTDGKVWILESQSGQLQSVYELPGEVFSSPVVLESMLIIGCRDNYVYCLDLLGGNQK
UniProt Q8N6H7, sequence (Q8N6H7 whole entry, looked up): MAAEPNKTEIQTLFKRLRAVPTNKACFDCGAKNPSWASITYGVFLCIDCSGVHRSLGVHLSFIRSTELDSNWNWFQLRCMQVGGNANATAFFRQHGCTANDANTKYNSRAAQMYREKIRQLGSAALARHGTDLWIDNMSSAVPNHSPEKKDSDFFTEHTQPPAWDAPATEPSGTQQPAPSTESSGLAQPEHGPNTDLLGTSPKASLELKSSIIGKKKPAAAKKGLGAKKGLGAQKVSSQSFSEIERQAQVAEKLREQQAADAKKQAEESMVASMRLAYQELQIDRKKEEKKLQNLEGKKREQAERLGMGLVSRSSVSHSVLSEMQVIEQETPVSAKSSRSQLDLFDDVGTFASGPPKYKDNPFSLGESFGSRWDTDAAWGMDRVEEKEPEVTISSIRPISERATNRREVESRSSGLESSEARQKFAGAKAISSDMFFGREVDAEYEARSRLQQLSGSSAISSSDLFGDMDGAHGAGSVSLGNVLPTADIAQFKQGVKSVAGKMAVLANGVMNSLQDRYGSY
UniProt Q562R1, sequence (Q562R1 whole entry, looked up): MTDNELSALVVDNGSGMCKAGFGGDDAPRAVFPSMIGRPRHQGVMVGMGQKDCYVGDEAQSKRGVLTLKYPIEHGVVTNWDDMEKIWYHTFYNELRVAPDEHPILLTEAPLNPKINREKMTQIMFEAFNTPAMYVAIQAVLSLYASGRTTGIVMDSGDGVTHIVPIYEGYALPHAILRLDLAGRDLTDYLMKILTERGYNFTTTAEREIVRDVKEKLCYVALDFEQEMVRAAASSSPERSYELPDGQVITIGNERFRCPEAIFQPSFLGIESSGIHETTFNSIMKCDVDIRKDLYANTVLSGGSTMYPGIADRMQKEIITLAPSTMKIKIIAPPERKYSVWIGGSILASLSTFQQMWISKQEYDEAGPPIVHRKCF
UniProt Q9NWX5, sequence (Q9NWX5 whole entry, looked up): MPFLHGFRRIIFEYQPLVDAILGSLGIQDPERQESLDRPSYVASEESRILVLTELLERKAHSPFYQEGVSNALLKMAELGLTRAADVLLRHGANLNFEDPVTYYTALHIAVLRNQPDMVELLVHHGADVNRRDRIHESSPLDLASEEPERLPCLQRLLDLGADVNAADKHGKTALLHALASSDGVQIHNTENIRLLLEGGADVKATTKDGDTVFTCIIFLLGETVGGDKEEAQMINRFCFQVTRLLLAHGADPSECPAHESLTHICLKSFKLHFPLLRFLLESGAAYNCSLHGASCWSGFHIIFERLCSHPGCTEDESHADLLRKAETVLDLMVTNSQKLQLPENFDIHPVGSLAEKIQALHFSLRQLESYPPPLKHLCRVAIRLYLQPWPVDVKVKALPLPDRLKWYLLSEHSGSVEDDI
UniProt Q96KE9, sequence (Q96KE9 whole entry, looked up): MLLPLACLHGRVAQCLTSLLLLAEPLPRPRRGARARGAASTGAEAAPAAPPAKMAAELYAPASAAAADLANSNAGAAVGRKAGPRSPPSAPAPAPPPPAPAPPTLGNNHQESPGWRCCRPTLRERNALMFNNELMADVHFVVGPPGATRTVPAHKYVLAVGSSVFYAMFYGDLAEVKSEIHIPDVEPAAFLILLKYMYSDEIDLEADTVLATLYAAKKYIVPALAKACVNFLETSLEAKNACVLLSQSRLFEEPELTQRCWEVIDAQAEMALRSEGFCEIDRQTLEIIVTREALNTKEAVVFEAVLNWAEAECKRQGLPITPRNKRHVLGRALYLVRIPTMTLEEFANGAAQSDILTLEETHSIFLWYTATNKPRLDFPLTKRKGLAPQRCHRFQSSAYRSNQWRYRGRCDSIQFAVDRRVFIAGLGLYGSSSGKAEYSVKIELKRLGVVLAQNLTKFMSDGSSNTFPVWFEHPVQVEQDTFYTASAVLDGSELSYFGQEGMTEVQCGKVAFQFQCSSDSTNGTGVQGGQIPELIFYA
UniProt Q8N5I2, sequence (Q8N5I2 whole entry, looked up): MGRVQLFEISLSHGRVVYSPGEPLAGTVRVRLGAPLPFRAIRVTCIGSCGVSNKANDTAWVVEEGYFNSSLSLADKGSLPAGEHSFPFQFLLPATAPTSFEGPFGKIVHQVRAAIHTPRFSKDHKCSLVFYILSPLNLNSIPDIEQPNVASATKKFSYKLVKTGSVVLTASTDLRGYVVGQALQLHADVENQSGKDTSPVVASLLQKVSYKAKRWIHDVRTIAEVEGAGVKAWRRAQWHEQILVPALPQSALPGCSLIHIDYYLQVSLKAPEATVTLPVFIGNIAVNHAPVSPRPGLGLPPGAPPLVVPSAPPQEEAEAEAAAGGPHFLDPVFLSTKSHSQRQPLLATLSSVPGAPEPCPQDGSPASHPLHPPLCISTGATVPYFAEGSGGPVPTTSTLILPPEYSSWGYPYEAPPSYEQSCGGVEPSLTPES
UniProt Q9BRQ8, sequence (Q9BRQ8 whole entry, looked up): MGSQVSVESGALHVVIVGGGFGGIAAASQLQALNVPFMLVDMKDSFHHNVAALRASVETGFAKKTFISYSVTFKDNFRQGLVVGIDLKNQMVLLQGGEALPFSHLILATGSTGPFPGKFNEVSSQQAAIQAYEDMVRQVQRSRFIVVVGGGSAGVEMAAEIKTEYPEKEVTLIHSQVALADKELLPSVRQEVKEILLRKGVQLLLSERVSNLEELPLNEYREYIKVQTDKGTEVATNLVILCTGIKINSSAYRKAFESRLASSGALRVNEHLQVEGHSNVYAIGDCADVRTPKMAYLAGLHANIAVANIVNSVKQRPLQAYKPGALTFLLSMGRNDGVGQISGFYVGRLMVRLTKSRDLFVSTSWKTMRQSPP
UniProt P17544, sequence (P17544 whole entry, looked up): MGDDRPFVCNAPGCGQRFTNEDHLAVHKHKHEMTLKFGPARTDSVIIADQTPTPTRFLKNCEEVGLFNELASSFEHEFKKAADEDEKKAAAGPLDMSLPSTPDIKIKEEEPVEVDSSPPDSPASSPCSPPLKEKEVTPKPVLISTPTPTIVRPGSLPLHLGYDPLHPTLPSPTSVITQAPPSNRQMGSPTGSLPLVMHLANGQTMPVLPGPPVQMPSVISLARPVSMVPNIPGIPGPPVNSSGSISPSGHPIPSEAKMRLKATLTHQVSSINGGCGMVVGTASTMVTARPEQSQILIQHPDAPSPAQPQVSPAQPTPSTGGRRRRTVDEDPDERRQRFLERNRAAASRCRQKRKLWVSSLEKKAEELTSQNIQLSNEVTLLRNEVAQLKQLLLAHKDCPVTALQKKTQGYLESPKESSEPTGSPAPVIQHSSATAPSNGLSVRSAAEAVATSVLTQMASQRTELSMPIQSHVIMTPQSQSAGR
UniProt P08758, sequence (P08758 whole entry, looked up): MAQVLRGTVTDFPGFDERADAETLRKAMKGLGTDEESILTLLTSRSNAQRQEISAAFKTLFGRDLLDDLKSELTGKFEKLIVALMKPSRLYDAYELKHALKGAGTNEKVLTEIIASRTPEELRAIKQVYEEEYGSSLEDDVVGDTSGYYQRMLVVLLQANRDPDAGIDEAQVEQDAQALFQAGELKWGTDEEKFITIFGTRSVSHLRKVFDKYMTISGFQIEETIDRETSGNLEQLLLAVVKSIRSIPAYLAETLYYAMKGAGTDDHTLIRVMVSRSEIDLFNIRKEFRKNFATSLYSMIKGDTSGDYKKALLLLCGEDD
UniProt Q9BUT1, sequence (Q9BUT1 whole entry, looked up): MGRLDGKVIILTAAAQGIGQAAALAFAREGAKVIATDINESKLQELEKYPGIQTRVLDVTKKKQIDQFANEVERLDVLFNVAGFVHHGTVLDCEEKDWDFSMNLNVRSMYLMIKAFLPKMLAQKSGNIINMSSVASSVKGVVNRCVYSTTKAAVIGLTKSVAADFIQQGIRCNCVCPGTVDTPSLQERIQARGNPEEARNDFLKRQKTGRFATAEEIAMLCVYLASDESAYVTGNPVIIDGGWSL

| Target | log2 fold change |
| --- | --- |
| ABHD17A isoform 2 (UniProt Q96GS6) | -0.004 (inactive) |
| AASDH (UniProt Q4L235) | -0.001 (inactive) |
| ARFGAP2 (UniProt Q8N6H7) | 0.03 (inactive) |
| ACTBL2 (UniProt Q562R1) | 0.238 (inactive) |
| AMD1 (UniProt P17707) | 0.013 (inactive) |
| BRD4 (UniProt O60885) | 0.245 (inactive) |
| ADPRH (UniProt P54922) | 0.014 (inactive) |
| BDH2 (UniProt Q9BUT1) | -0.051 (inactive) |
| ANXA5 (UniProt P08758) | 0.057 (inactive) |
| BTBD6 (UniProt Q96KE9) | -0.061 (inactive) |
| BYSL (UniProt Q13895) | 0.04 (inactive) |
| ALDH2 isoform 2 (UniProt P05091) | 0.075 (inactive) |
| ARRDC1 (UniProt Q8N5I2) | -0.061 (inactive) |
| BRIP1 (UniProt Q9BX63) | -0.049 (inactive) |
| ADAM15 (UniProt Q13444) | -0.045 (inactive) |
| ABCA3 (UniProt Q99758) | -0.029 (inactive) |
| AFG1L (UniProt Q8WV93) | 0.036 (inactive) |
| BRD8 isoform 2 (UniProt Q9H0E9) | -0.013 (inactive) |
| ASS1 (UniProt P00966) | -0.073 (inactive) |
| APOBEC3G (UniProt Q9HC16) | -0.019 (inactive) |
| ATF7 isoform 6 (UniProt P17544) | 0.465 (inactive) |
| AIFM2 (UniProt Q9BRQ8) | 0.013 (inactive) |
| ASB6 (UniProt Q9NWX5) | -0.085 (inactive) |
